We go through 52 compounds from PubChem BioAssay AID1851 (National Center for Advancing Translational Sciences (NCATS), 2009).

Values joined by “and” are separate entries in the source; they are usually repeats but may differ in a detail not shown here. Equal entries are not always repeated. In all, about 16,000 compounds went through this assay and about 2,600 (16%) were called active. Not shown: some 20% with an inconclusive outcome. Calls follow the shape of the dose curve; as a rule, active = well fitted curve in the direction sought with a large enough effect; inconclusive = small, poorly fitted or top-dose-only effect, or effect the other way; inactive = no such curve, though single readings can be large or run the other way. For the sample, actives were picked, then their nearest neighbours and some compounds at random. Where a structure was tested more than once in an assay, its records may differ in their call.
% is scaled to controls: 0 for no effect and ±100 for the full control effect.

The target of this experiment is Cytochrome P450 2D6 (Homo sapiens) (UniProt P10635). Description: Cytochrome panel assay with activity outcomes. As to conditions: recombinant CYP, pro-luciferin dealkylation, luminescence, p450-cyp2d6; series mostly up to 57.1 µM.
Cytochrome P450 2D6 (Homo sapiens), sequence (P10635 whole entry, looked up): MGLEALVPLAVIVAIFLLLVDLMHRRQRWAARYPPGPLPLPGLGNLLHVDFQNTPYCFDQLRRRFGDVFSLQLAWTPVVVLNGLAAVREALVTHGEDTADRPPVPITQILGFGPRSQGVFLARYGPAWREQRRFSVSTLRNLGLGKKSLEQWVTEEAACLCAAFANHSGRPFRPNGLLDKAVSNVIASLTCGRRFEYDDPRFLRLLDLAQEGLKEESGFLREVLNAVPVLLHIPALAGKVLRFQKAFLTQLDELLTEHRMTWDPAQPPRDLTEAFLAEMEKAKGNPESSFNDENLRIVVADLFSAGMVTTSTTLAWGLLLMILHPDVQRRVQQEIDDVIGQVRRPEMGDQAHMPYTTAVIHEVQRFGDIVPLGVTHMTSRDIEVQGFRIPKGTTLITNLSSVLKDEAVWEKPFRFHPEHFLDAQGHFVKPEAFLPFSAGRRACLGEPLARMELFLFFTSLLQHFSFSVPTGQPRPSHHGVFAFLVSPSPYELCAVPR
What is called AC50 is the concentration at which the activity in the assay is half-maximal. As to `CC1=CC(=O)C2=C(C)C[C@@H](O)[C@@H]3[C@@H](OC(=O)[C@H]3C)[C@H]12`, the AC50 result was “inactive”.
Still for that read-out and setting: then `CN1CCN(c2ccc([N+](=O)[O-])c(N/N=C3\CN4CCC3CC4)c2)CC1`, with “inactive”.
With `O=P(O)(O)CCP(=O)(O)O`, the activity, negative = inhibition is 10.1% [at 11.4 µM] (inactive).
Turning to `CC(=O)OCC1=C(C(=O)[O-])N2C(=O)[C@@H](NC(=O)CCC[C@@H](N)C(=O)[O-])[C@@H]2SC1.[Zn+2]`, the AC50 entry is “inactive”.
Still for that read-out and setting: under `CC[C@@]1(O)C(=O)OCc2c1cc1n(c2=O)Cc2cc3ccccc3nc2-1` stands “inactive”; under `Cc1cc(C)cc(C(=O)OC2C[C@H]3CC[C@@H](C2)N3C)c1` (some centres not stated), 251 nM (active); under `CC(C)[C@@]1(NC(=O)[C@@H]2C[C@H]3c4cccc5[nH]cc(c45)C[C@@H]3N(C)C2)O[C@@]2(O)[C@H]3CCCN3C(=O)[C@H](Cc3ccccc3)N2C1=O`, “inactive”.
Still for that read-out and setting: then `CN1[C@@H]2CC[C@H]1CC(OC(=O)c1cc(Cl)cc(Cl)c1)C2` (some centres not stated), with 7.94 nM (active); and `C[C@@H](C(=O)OC1C[C@H]2CC[C@@H](C1)N2C)c1ccc(Br)cc1` (some centres not stated), with 3980 nM (active).
Turning to `Nc1ccccc1O.O.O=C(O)[C@H]1[O][Sb][O][C@H]1C(=O)O`, the activity, negative = inhibition was -5.13% [at 11.4 µM] (inactive).
Turning to `COC(=O)C1=CCCN(C)C1`, the AC50 result is “inactive”.
On the same count and under the same terms, then `N[C@H](C(=O)O)c1cc(=O)[nH]o1`, with “inactive”.
Regarding `Cc1cc[c]([Sb]2[O][C@H]([C@H](O)[C@H](O)C(=O)O)[C@@H](CO)[O]2)cc1`, the activity, negative = inhibition was 10.9% [at 11.4 µM] (inactive).
As for `COc1cc2c(c(OC)c1OC)-c1ccc(O)c(=O)cc1[C@H](N)CC2`, the AC50 result was “inactive”.
The same measure, in the same setting: under `CN1C2C=C3C(C#N)=C(N)C(C#N)(C#N)[C@H](c4c(F)cccc4F)[C@H]3C1CC2` (some centres not stated) stands “inactive”.
Consider `COc1cc2c(cc1OC)[C@]13CC[N@+]4(C)CC5=CCO[C@H]6CC(=O)N2[C@@H]1[C@@H]6[C@@H]5C[C@]34O`, for which the activity, negative = inhibition was -2.44% [at 11.4 µM] (inactive).
The same measure, in the same setting: under `CC(C)C(=O)CP(=O)(O)O` stands -4.98% [at 11.4 µM] (inactive).
Regarding `CCCCn1c(N)c(C(=O)NCc2cccs2)c2nc3ccccc3nc21`, the AC50 is 20000 nM (active).
Turning to `C=C[C@]12CN(C)[C@H]3C1[C@@]1(C(=O)Nc4ccccc41)[C@H]1C[C@H]2[C@H]3CO1`, the AC50 result is “inactive”.
With `CC(C)[C@@H]1CN[C@H](C(=O)O)[C@@H]1CC(=O)O`, the AC50 entry is “inactive”.
On the same count and under the same terms, then `Clc1ccc(C(c2ccc(Cl)cc2)n2cc[n+](C[C@@H](OCc3ccc(Cl)cc3Cl)c3ccc(Cl)cc3Cl)c2)cc1`, with 39.8 nM (active).
On to `COc1cccc(-c2nc(CS(=O)CC(=O)N3CCC4(CC3)OCCO4)c(C)o2)c1` (configuration not stated), for which the AC50 result is “inactive”.
Same read-out and setting: under `Cc1cccc(N2C(=O)NC(=O)/C(=C\c3cnn(-c4ccccc4)c3)C2=O)c1` stands “inactive”; under `O=C1CCCN1CC#CCN1CCCC1`, “inactive and 7.94 µM (active)”.
Still for that read-out and setting: under `C[N+](C)(C)CC#CCN1CCCC1=O` stands “inactive and 3.98 µM (active)”; under `Clc1cnc(Oc2ccc(Oc3ncc(Cl)cc3Cl)cc2)c(Cl)c1`, “inactive”; under `CC1=C(O)C(=O)[C@H]2O[C@@H]2C1=O`, “inactive”.
Take `O=NN(Cc1ccc(Cl)cc1)[C@@H](C(=O)O)c1ccccc1`: the activity, negative = inhibition was 6.33% [at 11.4 µM] (inactive).
Take `C[C@]12CC[C@H](O)C[C@@H]1CC[C@H]1[C@H]2CC[C@]2(C)C(=O)CC[C@@H]12`: the AC50 result was “inactive”.
`COc1ccccc1CN1CCCC2(CCN(C(=O)Oc3ccccc3)CC2)C1`: the AC50 was 3980 nM (active).
On the same count and under the same terms, then `O=C(Oc1ccccc1)N1CCC2(CCCN(Cc3nccs3)C2)CC1`, with 5010 nM (active); and `O=C(Oc1ccccc1)N1CCC2(CCN(Cc3nccs3)CC2)CC1`, with “inactive”.
For `CC(C)COC(=O)OCN1C(=O)CN(CCN2CC(=O)N(COC(=O)OCC(C)C)C(=O)C2)CC1=O`, the AC50 result is “inactive”.
On to `c1csc(CN2CCC3(CCNCC3)CC2)n1`, for which the AC50 entry is “inactive”.
Same read-out and setting: then `CCCN1CCC[C@H](c2cccc(O)c2)C1`, with “inactive”.
For `COCCCNC(=S)NC1CC2CCCC(C1)N2Cc1cccs1` (configuration not stated), the AC50 was 891 nM (active).
For the compound `C=C(C)[C@H]1CC[C@]2(C(=O)O)CC[C@]3(C)[C@@H](CC[C@H]4[C@@]5(C)CC[C@@H](O)C(C)(C)[C@@H]5CC[C@@]43C)[C@H]12`, the AC50 entry was “inactive”.
On the same count and under the same terms, then `CC[C@@]1(c2ccc(N)cc2)CCC(=O)NC1=O`, with “inactive”; and `C1CCc2nnnn2CC1`, with “inactive”.
For the compound `CN(CCc1ccc(Cl)c(Cl)c1)[C@H]1CCCC[C@H]1N1CCCC1`, the AC50 is 6.31 nM (active).
Same read-out and setting: under `CCOC(=O)c1ncn2c1CN(C)C(=O)c1cc(F)ccc1-2` stands “inactive”; under `CN1CC[C@@]2(CCCN(C(=O)c3ccncc3)C2)C1`, “inactive”.
Consider `O=P(O)(O)c1ccccc1` (tested in a mixture with another compound), for which the activity, negative = inhibition was 15.2% [at 11.4 µM] (inactive).
With `CC1=C2[C@@H]3OC(=O)[C@@H](C)[C@@H]3CC[C@]2(C)C=CC1=O`, the activity, negative = inhibition is -7.67% [at 25.6 µM] (inactive).
For the compound `C[C@]12CCC3c4ccc(OCC(=O)O)cc4CCC3C1CCC2=O` (some centres not stated), the activity, negative = inhibition is 12.6% [at 11.4 µM] (inactive).
Still for that read-out and setting: then `C[C@H]1CC[C@]2(OC1)O[C@@H]1C[C@@H]3[C@@H]4CC[C@H]5C[C@@H](O)CC[C@]5(C)[C@@H]4CC(=O)[C@@]3(C)[C@H]1[C@@H]2C`, with 3.5% [at 25.6 µM] (inactive).
With `N[C@@H]1C=CC=C(C(=O)O)C1`, the AC50 entry was “inactive”.
Take `O=S(=O)(O)/C(=C\c1ccccc1)c1ccccc1` (tested in a mixture with another compound): the activity, negative = inhibition was -7.27% [at 11.4 µM] (inactive).
In the case of `N[C@H](Cn1ccc(=O)[nH]c1=O)C(=O)O`, the AC50 was 3980 nM (active).
`Cn1c(=O)c2[nH]cnc2n(C)c1=O.[CH2-][C@H](Cc1cccc2cc(C(=O)O)c(=O)oc12)OC.[Hg].[OH-]`: the activity, negative = inhibition is 10.9% [at 11.4 µM] (inactive).
Consider `N[C@@H](Cn1oc(=O)[nH]c1=O)C(=O)O`, for which the AC50 result is “inactive”.
`O=C(C1CC(=O)N(C2CCCC2)C1)N1CCC2(CC1)OCCO2` (configuration not stated): the AC50 entry is “inactive”.
